Source: PubChem BioAssay (NCI)
Compounds without any hit were thinned out: in the full panel of roughly 83,000, 20% have a hit.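 For each line, cells grew in 96-well plates with the test compound present at a single concentration for 48 hours.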 A number with no mark means an inactive call. Active and inactive are the calls of the source. The calls were made as follows: active = growth percent below 10; inactive = the rest.

Tested on: UACC-257 melanoma
Test: NCI-60 one-dose screen, 48 h (100 = growth as untreated, 0 = no growth, -100 = all killed)
Settings: 10 µM unless noted

| Compound | growth |
| --- | --- |
| CCCC[C@H](NC(=O)[C@H]1CCCN1C)C(=O)N(C)[C@H](C[C@@H](OC(C)=O)c1nc(C(=O)N[C@@H](Cc2ccccc2)C[C@H](C)C(=O)OCC)cs1)C(C)C | 46.1% |
| COc1ccc2c(c1)c(-c1nc(-c3c[nH]c4ncccc34)cs1)cn2CCCCN1CCCCC1 | -82.3% (active) |
| COC(=O)[C@H](Cc1ccccc1)NC(=O)c1csc([C@@H](C[C@H](C(C)C)N(C)C(=O)[C@@H](NC(=O)[C@H]2CCCN2C)C2CC2)OC(C)=O)n1 | 61.9% |
| C[C@]12CC[C@H]3[C@@H](CC[C@]4(O)C[C@@H](O[C@@H]5O[C@H](CO)[C@@H](O[C@@H]6OC[C@@H](O)[C@H](O)[C@H]6O)[C@H](O)[C@H]5O)CC[C@]34C=O)[C@@]1(O)CC[C@@H]2C1=CC(=O)OC1 | -3.23% (active) |
| c1cc2c(c3c1CCNC3)OCO2 | 78.5% |
| Fc1ccc2c(c1)c(-c1nc(-c3c[nH]c4ncccc34)cs1)cn2CCCCN1CCCCC1 | -87.2% (active) |
| O=C(Nc1ccncc1F)c1cn(CC2CC2)c2ccccc12 | 108% |
| COP(=S)(N1CC1)N1CC1 | 147% |
| CCc1ccccc1[C@@H]1C[C@]2(C)CCO[C@@H]2OO1 | 96.7% |
| CC(=O)O[C@H](C[C@H](C(C)C)N(C)C(=O)[C@@H](NC(=O)[C@H]1CCCCN1C)C(C)(C)C)c1nc(C(=O)N[C@@H](Cc2ccccc2)C[C@H](C)C(=O)O)cs1 | 47% |
| COc1ccc(C(=O)c2cc(OC)c(OC)c(OC)c2)cc1OC(C)=O | 55.7% |
| COc1ccc(N(CC(=O)NCCC[Te]c2ccccc2)C(=O)CNC(=O)OC(C)(C)C)cc1 | 109% |
| COC(=O)[C@@H](C)C[C@H](Cc1ccccc1)NC(=O)c1csc([C@@H](C[C@H](C(C)C)N(C)C(=O)[C@@H](NC(=O)[C@H]2CCCCN2C)C(C)C)OC(C)=O)n1 | 41.7% |
| CC[C@H](C)[C@@H]1OC(=O)C(C)(C)[C@H](O)[C@H](Cc2ccccc2)OC(=O)[C@H](C(C)C)OC(=O)[C@@H](NC(=O)c2cccc(NC=O)c2O)[C@@H](C)OC1=O | 32.3% |
| NC(=O)CNc1ccc([As]=[As]c2ccc(NCC(N)=O)cc2)cc1 (centres undefined) | 37.2% |
| Fc1ccc2c(c1)c(-c1nc(-c3c[nH]c4ncccc34)cs1)cn2CCN1CCOCC1 | 97.2% |
| O=C([O][Hg][CH2]C1COCC([CH2][Hg][O]C(=O)c2ccccc2)O1)c1ccccc1 (centres undefined) | -69.4% (active) |
| O=[N+]([O-])CC(c1ccccc1Cl)c1c(-c2ccccc2)[nH]c2ccccc12 (centres undefined) | 48.9% |
| CCn1c2ccccc2c2cc(C(=O)c3cccc4c3CCCN4)ccc21 | 113% |
| COc1ccc(/C(C)=C(\c2ccc(OCCN3CCOCC3)cc2)c2ccc(OC(=O)Cc3ccccc3)cc2)cc1 | 109% |
| Cc1cc(N(CCCl)CCCl)ccc1C=Nc1ccc(-c2csc(Cc3ccccc3)n2)cc1 | 46.2% |
| Cc1ccc2c(C(C[N+](=O)[O-])c3cccs3)c(-c3ccccc3)[nH]c2c1 (centres undefined) | 30% |
| O=C(CC1(O)C(=O)N(Cc2ccccc2)c2ccc(Cl)cc21)c1ccc(C(=O)NCC2CCC3(CC2)OOC2(CCCCC2)OO3)cc1 (centres undefined) | 26.4% |
| CCOC(=O)CCC(NC(=O)C(Cc1ccc(N(CCCl)CCCl)cc1)NC=O)C(=O)OCC (centres undefined) | -9.97% (active) |
| COC(=O)[C@@H](C)C[C@H](Cc1ccccc1)NC(=O)c1csc([C@@H](C[C@H](C(C)C)N(C)C(=O)[C@@H](NC(=O)C23CC(NC(C)=O)(C2)C3)C2CC2)OC(C)=O)n1 | 46.2% |
| COC(=O)[C@]12CCC(C)(C)C[C@H]1[C@H]1C(=O)C[C@@H]3[C@@]4(C)C[C@@]5(CC(C)(C)[C@@H]4CC[C@@]3(C)[C@]1(C)CC2)OO[C@@](C)(C(F)(F)F)O5 | 102% |
| CNC(=O)Oc1ccc(N(C)C)cc1C(C)C | 105% |
| COc1ccc(/C=C\c2cc(OC)c(OC)c(OC)c2)cc1OCC(=O)Nc1nc2ccc(C(F)(F)F)cc2s1 | 50% |
| O=C(CC1(O)C(=O)N(Cc2ccccc2)c2ccc(F)cc21)c1ccc(C(=O)NCC2CCC3(CC2)OOC2(CCCCC2)OO3)cc1 (centres undefined) | -2.89% (active) |
